Measured values published in the supplement of paper PMC6992640.
Counter-ions that a name gives are not always drawn. ± gives the standard deviation of the averaged measurements.

Tests used:
Assay in all cases: cell viability (% of vehicle); higher = less cytotoxic
Details in all cases: 10 µM; 72 h
[1] = test system: HCI01 (cells of a triple-negative basal-like breast cancer xenograft)
[2] = test system: HCI03 (cells of an ER-positive luminal breast cancer xenograft)
[3] = test system: HCI09 (cells of a triple-negative luminal androgen receptor type breast cancer xenograft)
[4] = test system: HCI11 (cells of an ER-positive luminal breast cancer xenograft)
[5] = test system: HCI13 (cells of an ER-positive luminal breast cancer xenograft)
[6] = test system: HCI16 (cells of a triple-negative basal-like breast cancer xenograft)
[7] = test system: UCD52 (cells of a triple-negative basal-like breast cancer xenograft)
[8] = test system: WHIM2 (cells of a triple-negative basal-like breast cancer xenograft)
[9] = test system: WHIM30 (cells of a triple-negative basal-like breast cancer xenograft)
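Also: PDX cells carrying CMV promoter-driven luciferase, viability read as total photon flux per second by IVIS imaging following D-luciferin, vehicle control 0.1% DMSO.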

SMILES	cell viability [1]	cell viability [2]	cell viability [3]	cell viability [4]	cell viability [5]	cell viability [6]	cell viability [7]	cell viability [8]	cell viability [9]
CC(=O)O[C@H]1C(=O)[C@@]2(C)[C@H]([C@H](OC(=O)c3ccccc3)[C@]3(O)C[C@H](OC(=O)[C@H](O)[C@@H](NC(=O)c4ccccc4)c4ccccc4)C(C)=C1C3(C)C)[C@]1(OC(C)=O)CO[C@@H]1C[C@@H]2O [Paclitaxel (Taxol)]	124 ± 7.2	92.4	95 ± 4.1	96.5	100 ± 8.8	156	66.2 ± 4.7	92.9 ± 12	114 ± 7.4
Cn1c(=O)c2[nH]cnc2n(C)c1=O.Cn1c(=O)c2[nH]cnc2n(C)c1=O.NCCN [Aminophylline]	98 ± 18	95.2	93.6 ± 9.1	99.4	101 ± 5.1	75.8	72 ± 16	97.4 ± 7.5	92.5 ± 24
Cc1c(C(=O)Nc2ccc(N3CC(C)OC(C)C3)nc2)cccc1-c1ccc(OC(F)(F)F)cc1 (stereo not drawn) [LDE225 (NVP-LDE225,Erismodegib)]	98.3 ± 17	119	66.8 ± 2.4	80.7	69.7 ± 4.5	94.8	80.8 ± 1.8	97.5 ± 14	86.1 ± 7.6
CN1CCN(C2=Nc3ccccc3Oc3ccc(Cl)cc32)CC1.O=C(O)CCC(=O)O [Loxapine Succinate]	117 ± 40	88.4	84.5 ± 17	84.4	64.9 ± 5.7	138	108 ± 6.8	104 ± 24	103 ± 6
CCOc1nc2cccc(C(=O)O)c2n1Cc1ccc(-c2ccccc2-c2nn[nH]n2)cc1 [Candesartan]	98 ± 5.4	122	93.6 ± 2.2	101	127.9 ± 1.2	109	82.15 ± 0.28	85.9 ± 7.9	112 ± 23
CC(N)(Cc1ccc(O)c(O)c1)C(=O)O (stereo not drawn) [Methyldopa]	95.3 ± 9.9	96.8	95.5 ± 7.2	63.1	126 ± 11	127	91.1 ± 2.8	112 ± 1.3	96.2 ± 3.6
CCCS(=O)c1ccc2nc(NC(=O)OC)[nH]c2c1 (stereo not drawn) [Albendazole Oxide]	115 ± 11	144	110 ± 35	105	68.2 ± 9.5	106	103 ± 11	112 ± 34	141.6 ± 1.2
CC1(C)SC2C(NC(=O)C(N)c3ccccc3)C(=O)N2C1C(=O)O.O.O.O (stereo not drawn) [Ampicillin Trihydrate]	138 ± 26	124	94.6 ± 8.1	110	143 ± 7.4	120	82 ± 7.2	103 ± 2.1	95.8 ± 2.6
CC1(c2nc3c(C(N)=O)cccc3[nH]2)CCCN1 (stereo not drawn) [ABT-888 (Veliparib)]	109 ± 7.5	120	108 ± 5.2	100	86.9 ± 14	91.1	94.2 ± 2	101 ± 14	121 ± 4.2
CC(=O)O[C@H]1Cc2ccccc2N(C(N)=O)c2ccccc21 [Eslicarbazepine acetate]	102 ± 12	116	111 ± 6.7	85.7	102 ± 11	106	95.5 ± 1.3	102 ± 27	94.1 ± 16
O=c1[nH]c(=O)n(C2CC(O)C(CO)O2)cc1F (stereo not drawn) [Floxuridine]	122 ± 5.9	103	103 ± 20	131	84.4 ± 5.7	161	167 ± 12	105 ± 13	149 ± 34
NNC(=O)c1ccncc1 [Isoniazid]	97.4 ± 7.2	109	92.6 ± 10	87.2	119 ± 13	127	72.6 ± 13	95.6 ± 4	114 ± 3.3
CC(=O)Oc1ccc(C(c2ccc(OC(C)=O)cc2)c2ccccn2)cc1 [Bisacodyl]	53.2 ± 14	130	30.9 ± 6.2	50.3	184 ± 16	70.9	80.9 ± 17	111 ± 43	76.5 ± 1.4
CN1CCN(c2cc3c(cc2F)c(=O)c(C(=O)O)cn3-c2ccc(F)cc2)CC1 [Difloxacin HCl]	60.2 ± 1	84.7	53.6 ± 2	190	115 ± 8.6	94.8	116 ± 9.9	71.6 ± 21	130 ± 23
CC1C(=O)OC2CC34C5CC(C(C)(C)C)C36C(OC(=O)C6O)OC4(C(=O)O5)C21O (stereo not drawn) [Ginkgolide A]	98.9 ± 14	112	97.3 ± 6.1	96.5	114 ± 6	116	91.6 ± 10	101 ± 12	91.5 ± 9.4
FC(F)(F)c1ccc(C=Cc2nc(COc3ccc(CCCCn4ccnn4)cc3)co2)cc1 [Mubritinib (TAK 165)]	111 ± 4	89.9	26.1 ± 3.1	62.2	65.54 ± 0.49	124	56.43 ± 0.074	120 ± 31	63.1 ± 6.1
CN(C)CC(c1ccc(O)cc1)C1(O)CCCCC1 (stereo not drawn) [Desvenlafaxine]	84 ± 2.4	118	92.5 ± 18	80.5	90.1 ± 13	126	92.2 ± 9.2	79.9 ± 7.9	124 ± 7.7
O=C(O)C=Cc1ccc(Cn2ccnc2)cc1 [Ozagrel]	95.1 ± 6.6	145	90.9 ± 16	106	116 ± 6.6	98.4	88 ± 3.2	97.8 ± 2.4	87.2 ± 20
C#CCC(Cc1cnc2nc(N)nc(N)c2n1)c1ccc(C(=O)NC(CCC(=O)O)C(=O)O)cc1 (stereo not drawn) [Pralatrexate]	134 ± 15	117	102 ± 11	115	157 ± 27	103	110 ± 8.8	121 ± 10	117 ± 4.2

SMILES	cell viability [1]	cell viability [2]	cell viability [3]	cell viability [4]	cell viability [5]	cell viability [6]	cell viability [7]	cell viability [8]	cell viability [9]
NC(=O)c1ncn(C2OC(CO)C(O)C2O)c1O (stereo not drawn) [Mizoribine]	82.4 ± 3.9	89.4	93.1 ± 30	88.8	90.05 ± 0.16	87.7	88.5 ± 5	97 ± 11	84.4 ± 3.9
CCC1OC(=O)C(C)C(OC2CC(C)(OC)C(O)C(C)O2)C(C)C(OC2OC(C)CC(N(C)C)C2O)C(C)(O)CC(C)CN(C)C(C)C(O)C1(C)O.O.O (stereo not drawn) [Azithromycin Dihydrate]	110 ± 9	114	101 ± 10	112	144 ± 5	104	85.4 ± 1.5	102 ± 2.7	89 ± 1.7
O=c1ccc2ccccc2o1 [Coumarin]	110 ± 15	145	99.9 ± 6.8	95	102 ± 7.2	128	93.3 ± 14	113 ± 4.4	114 ± 2.5
COc1ccc(CN(CCN(C)C)c2ccccn2)cc1.O=C(O)/C=C\C(=O)O [Mepyramine maleate]	93.8 ± 18	133	88.5 ± 12	93.9	85.6 ± 8.7	107	112 ± 8.7	94.4 ± 8.4	111 ± 6
Clc1ccc2c(c1)CCc1cccnc1C2=C1CCNCC1 [Desloratadine]	164 ± 55	143	99.6 ± 1.5	77.5	128 ± 19	128	67.2 ± 9.1	69.5 ± 16	102 ± 7.8
COc1cc(NS(=O)(=O)c2ccc(N)cc2)nc(OC)n1 [Sulfadimethoxine]	91.8 ± 17	155	103 ± 14	103	116 ± 1.2	118	112 ± 5.2	86.1 ± 9.4	172 ± 27
CCOc1cc(C(CS(C)(=O)=O)N2C(=O)c3cccc(NC(C)=O)c3C2=O)ccc1OC (stereo not drawn)	161 ± 13	149	112.6 ± 0.15	121	150 ± 16	135	117 ± 13	118 ± 7.6	140 ± 16
CC1Cc2ccccc2N1NC(=O)c1ccc(Cl)c(S(N)(=O)=O)c1 (stereo not drawn) [Indapamide]	98 ± 9.9	100	94.6 ± 4.7	88.8	110 ± 14	128	80.2 ± 1.6	107 ± 18	105 ± 3.4
O=C(O)C=Cc1ccccc1 [Cinnamic acid]	98.7 ± 32	108	96 ± 4.4	94.3	107 ± 15	121	98.4 ± 12	105 ± 15	117.9 ± 0.11
Br.Br.Br.Br.Br.Cc1cc(N2CCN(C3CNC(C(=O)N4CCSC4)C3)CC2)n(-c2ccccc2)n1.Cc1cc(N2CCN(C3CNC(C(=O)N4CCSC4)C3)CC2)n(-c2ccccc2)n1 (stereo not drawn) [Teneligliptin hydrobromide]	111 ± 3.1	95.2	82.5 ± 13	71.5	79.96 ± 0.58	88.2	82 ± 1.3	99 ± 20	88.4 ± 3.9
CC(OC1OCCN(Cc2nc(=O)[nH][nH]2)C1c1ccc(F)cc1)c1cc(C(F)(F)F)cc(C(F)(F)F)c1 (stereo not drawn) [Aprepitant]	81 ± 48	91.5	77.5 ± 16	86.9	35.8 ± 4.5	66.1	75.3 ± 3.8	100 ± 11	83.6 ± 3.1
CN1C2CCC1CC(OC(c1ccccc1)c1ccccc1)C2.CS(=O)(=O)O (stereo not drawn) [Benztropine mesylate]	189 ± 60	108	110 ± 13	94	120 ± 14	125	80.4 ± 7.7	83.4 ± 12	141 ± 1.6
CC(=O)OC1CCC2(C)C(=CCC3C2CCC2(C)C(c4cccnc4)=CCC32)C1 (stereo not drawn) [Abiraterone acetate]	96.7 ± 14	87.6	65.8 ± 28	88.7	68 ± 12	98	62.6 ± 1.9	95.5 ± 20	117 ± 51
CCOc1cc(CC(=O)NC(CC(C)C)c2ccccc2N2CCCCC2)ccc1C(=O)O (stereo not drawn) [Repaglinide]	88 ± 1.1	131	117 ± 15	111	80.3 ± 12	118	80.672 ± 0.07	96.8 ± 5.5	126 ± 18
O=C(NC(Cc1cc(=O)[nH]c2ccccc12)C(=O)O)c1ccc(Cl)cc1 (stereo not drawn) [Rebamipide]	92.4 ± 31	129	88.63 ± 0.71	97	117 ± 5.6	102	100 ± 6.4	86.2 ± 10	115 ± 8.9
CC(C)NCC(O)c1ccc(NS(C)(=O)=O)cc1.Cl (stereo not drawn) [Sotalol]	120 ± 11	116	105 ± 37	103	103 ± 5.8	105	85.2 ± 2.1	101 ± 13	118 ± 17
Nc1cccc2c1CN(C1CCC(=O)NC1=O)C2=O (stereo not drawn) [Lenalidomide (CC-5013)]	111 ± 4.1	107	85.5 ± 10	102	80.5 ± 0.91	101	80.5 ± 12	78.6 ± 3.5	134 ± 6.6
COc1cc2nccc(Oc3ccc(NC(=O)C4(C(=O)Nc5ccc(F)cc5)CC4)cc3)c2cc1OC	108 ± 6.6	114	91.5 ± 2	88.9	97.7 ± 13	93.8	88.3 ± 15	90.1 ± 11	116 ± 3.4
